# Most compounds without a hit are left out; they make up all but 5.5% or so of the library.
# Sfp PPTase inh: qHTS Assay for Inhibitors of Bacillus subtilis Sfp phosphopantetheinyl transferase (PPTase); 4'-phosphopantetheinyl transferase ffp (Bacillus subtilis), Q9F4F7; Biochemical Sfp PPTase activity, qHTS; Potency, µM, for inactives: largest response in the series, negative = inhibition, most hits filed as inhibitors; 310,000 compounds, 3.5% hits;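 note: the enzyme is Sfp with the accession as filed and its product quenches rhodamine fluorescence; potency is the fitted concentration of half-maximal effect; 0% = enzyme reaction without inhibitor and -100% = no enzyme wells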
#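 Step 1, compound plus 15 nM Sfp-PPTase, 15 min, room temperature. Step 2, add rhodamine-CoA (5 uM) and BHQ-2-YbbR (12.5 uM). Step 3, read 525/598 nm fluorescence at 0 and 30 min.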
# FBPA coupling cs: qHTS Assay for Inhibitors of Fructose-1,6-bisphosphate Aldolase from Giardia Lamblia: Coupling assay counterscreen; activity change, negative = inhibition, % at 58.2 µM, hits read low; AID 2472, 2010; coupling enzyme system counterscreen, AmpLite Red fluorescence; 290,000 compounds, 0.67% hits; in the data active = activity change below about -30%
#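 Compounds tested against the coupling enzymes alone at 57.5 uM final; readout was AmpLite Red fluorescence (525/598 nm) after 20 min at RT.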
# ELG1 DNA repair: qHTS screen for small molecules that inhibit ELG1-dependent DNA repair in human embryonic kidney (HEK293T) cells expressing luciferase-tagged ELG1; HEK293T ELG1-luciferase reporter, luminescence, 16 h; DNA damage induced by 5-fluorouridine; Potency, µM (top dose mostly 46.1 µM), for the others: at the top dose activity change, negative = inhibition, usual class: inhibitors; 330,000 compounds, 2.3% hits; AID 504467, 2011; note: potency is the fitted concentration of half-maximal effect; nearly all actives have a fitted effect of over 55% in size
#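 Cells (2,000 per well) received 5-fluorouridine plus test compound or DMSO and were incubated 16 hr at 37 °C, 5% CO2. Luciferase activity was read by luminescence 30 min after ONE-Glo addition; signal suppression marked inhibition of damage-induced ELG1 function.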
# Giardia killer: Small Molecules that selectively kill Giardia lamblia: qHTS | AID 540267, 2011 | 340,000 compounds, 0.15% hits | activity change, % at 7.66 µM, hits read low | Giardia lamblia trophozoite viability; in the data active = activity change below about -80%; inconclusive = between about -30% and that limit;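 note: parasites exposed to compound for two days anaerobically before the ATP read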
#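 Trophozoite viability was measured as ATP-dependent luminescence, read 15-30 min after reagent addition. Before that, parasites at 100 cells/well were exposed to compounds for 48 h, anaerobically, at 37 deg C.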
# Starred values were filed as active, the others as inactive; ? = inconclusive; · = no result shown. Unless noted, calls come from the whole dose curve; as a rule, active = well fitted curve in the direction sought with a large enough effect; inconclusive = small, poorly fitted or top-dose-only effect, or another doubt; inactive = no such curve, though single readings can be large; an effect the other way counts as inactive or inconclusive. Unless noted, % is set by controls: 0 for no effect and ±100 for the full control effect.
SMILES,Sfp PPTase inh,FBPA coupling cs,ELG1 DNA repair,Giardia killer
CCC(C)C1=CC(=Nc2c(C)n(C)n(-c3ccccc3)c2=O)C=C(C(C)CC)C1=O (stereo not given),12%,-27,1%,11
CS(=O)(=O)N1CCCC(C(=O)Nc2ccc(F)c(F)c2)C1 (stereo not given),·,·,5%,3
CCCCC1=CC2=C(c3ccco3)C(=O)C(C)(OC(=O)c3ccc(OC)cc3)C(=O)C2=CN1CCOC (stereo not given),-7%,-7,-12%,9
CN(C)c1ccc(N/C=C/C(=O)c2ccco2)cc1,56µM*,-35*,?,-25
Cc1ccc(-c2c(C#N)c(N)n3c(nc4ccccc43)c2C#N)cc1,-8%,0,18µM*,33
COC(=O)c1ccc2c(c1)C(C)(C)C(/C=C/c1ccc(O)cc1)=[N+]2C,45µM*,-2,?,-18
Cc1ccc(Cl)cc1NC(=O)c1cnn2c1NC(c1ccco1)CC2C(F)(F)F (stereo not given),-1%,3,18µM*,-13
O=C(Nc1ccc(Cl)cc1N1CCOCC1)C1CCCCC1,-3%,3,10%,-6
COc1ccc(N(C)S(=O)(=O)c2cccc(C(=O)Nc3cc(OC)ccc3OC)c2)cc1,18%,0,?,4
C=CC[C@H](CC(=O)N(CCO)Cc1ccccc1)C(=O)N[C@@H](COC(=O)[C@H](CC=C)CC(=O)OC(C)(C)C)Cc1c[nH]c2ccccc12,·,·,23µM*,5
Cc1ccccc1N=C/C=C1/C=C(c2ccccc2)OC(C)(C)O1,-12%,-4,13µM*,-21
CS(=O)(=O)c1ccc2nc(NC(=O)c3ccc(Cn4cc(Br)cn4)o3)sc2c1,6%,·,-1%,-24
O=C(N/N=C/c1ccoc1)c1ccc(Br)cc1,-7%,-1,27%,-24
COc1ccccc1Nc1nn2c(=O)c3ccc(C(=O)N4CCC(C)CC4)cc3nc2s1,-1%,1,15µM*,-4
C[C@H](NC(=O)N1CCn2c1nc1ccccc12)C(=O)NCc1ccc2c(c1)OCO2,13%,·,0%,11
O=C(c1cnn2c(C(F)(F)F)cc(-c3cccs3)nc12)N1CCN(Cc2ccccc2)CC1,8%,3,6.5µM*,10
O=C(NC1CCN(C(=O)c2ccccc2Br)CC1)c1ccccc1,6%,-1,-12%,-10
Cc1oc(=O)c(NC(=O)c2ccccc2)cc1C(=O)c1ccccc1,16µM*,-1,?,-9
Cc1ccc(Nc2cc(C)c(O)c(C)c2)cc1,?,-28,?,9
Cc1ccc(CNc2ncnc3c2cnn3C2CCCCO2)cc1 (stereo not given),·,·,·,-4
Cc1sc(-n2c(C)ccc2C)c(C#N)c1C,63µM*,-4,12%,-15
CN1C(=O)[C@@H]2C[C@@]3([C@@]45C[C@H]6C(=O)N(C)[C@@H](Cc7ccccc7)C(=O)N6[C@@H]4Nc4ccccc45)c4ccccc4N[C@H]3N2C(=O)[C@@H]1Cc1ccccc1,·,·,?,3
COc1cc(NC(C)CCCN)c2ncccc2c1Oc1ccccc1 (stereo not given),-28%,-30*,-6%,6
Cc1cccc(Nc2nc(-c3c(C)nc4ccccn34)cs2)c1,50µM*,2,?,17
O=C(N/N=C/c1ccccn1)c1cc(Br)ccc1O,5%,-1,14%,?
SMILES,Sfp PPTase inh,FBPA coupling cs,ELG1 DNA repair,Giardia killer
CC1CN2C(CCC(C)C2c2ccc(Br)cc2)C(=O)O1 (stereo not given),20%,2,·,·
CC1(C)Cc2ccccc2-c2nnc(SCc3ccccc3)n21,-3%,1,16%,-17
CC(N)(C(=O)O)c1ccc(C(=O)O)cc1 (stereo not given),56µM*,·,·,·
O=C(c1coc(=O)c(Br)c1)N1CCCc2ccccc21,79µM*,-27,?,-20
CCC1CCC(C(=O)NNC(=O)c2cc(-c3ccco3)[nH]n2)CC1 (stereo not given),45µM*,0,2%,4
COc1cc(C(=O)OCC(=O)NCc2ccc(F)cc2)ccc1OCC(C)C,7%,3,2%,-18
Cc1ccc(NC(=O)Cn2c(=O)ccn(Cc3ccccc3)c2=O)cc1S(=O)(=O)N1CCOCC1,·,·,·,-16
COc1cccc(C2=CC(c3ccc(N(C)C)cc3)n3ncnc3N2)c1 (stereo not given),?,-35*,-18%,·
COc1ccc(C(=S)N2CCOCC2)cc1OC(=O)c1ccccc1,56µM*,3,-8%,-1
O=C1CCCC(C(C(=O)OCc2ccccc2)C(=O)OCc2ccccc2)C1 (stereo not given),-5%,2,·,·
Cc1noc(C)c1COc1ccccc1C(=O)NC(C)c1ccc(Cl)cc1 (stereo not given),·,·,8%,4
CN(C)c1ccc(C=Nc2ccc(N(C)C)cc2)cc1,22µM*,-29,?,-1
CC(C)C(=O)Nc1nc(-c2ccc3c(c2)CCN3C(=O)C2CC2)cs1,8%,-12,30%,-1
CC1(C)Cc2c(C#N)c(NCCN3CCOCC3)nc(-c3ccccc3)c2CO1,2%,1,8.2µM*,-3
O=C(O)c1ccc(N/N=C/c2ccc(OC(=O)c3cccc(Cl)c3)cc2)cc1,40µM*,6,?,5
COc1ccc(-n2c(-c3ccc(Cl)cc3)c[n+]3c2CCCCC3)cc1,8%,2,5.8µM*,13
COc1cccc(C(=O)NCCS(=O)(=O)N(C)Cc2ccccc2)c1,·,·,7%,-9
COC(=O)c1ccc(CNC(=O)/C=C/c2cc([N+](=O)[O-])ccc2OC(F)F)cc1,-1%,5,10µM*,7
Cc1cccc(N2CCN(C(=S)Nc3ccc4nc(N5CCN(C)CC5)cc(C)c4c3)CC2)c1C,-28%,3,14%,-82*
NC(=O)c1ccsc1NC(=O)COC(=O)Cc1c[nH]c2ccccc12,·,·,?,15
Cc1cc(N/N=C/c2cccc(Cl)c2)nc(-n2nc(C)cc2C)n1,16%,4,16µM*,-4
Cc1ccc(NC(=O)CNC(=O)c2ccco2)nc1,9%,·,-3%,-19
